Only some compounds are listed: those with a hit (about 0.086% of all), similar ones and a draw of the others.
CBFb RUNX1 block: CBF-beta/RUNX1 interaction disruption. Q01196+Q13951. AlphaScreen CBFb-His/RUNX1-biotin binding, biochemical. Potency, µM (titrated, usually from 59.8 µM), without a hit: at the highest dose activity, negative = inhibition, most hits filed as inhibitors. 230,000 tested, under 10 active. AID 1477; note: % of control where 0% means no effect
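His-tagged CBF-beta and biotinylated RUNX1 (30 nM each) were premixed 20 min at room temperature, exposed to compound for 15 min, then given nickel-chelate and streptavidin AlphaScreen beads (50 ng each). After 90 min, AlphaScreen signal was read.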
TCR activator: T cell receptor activation; primary human leukocytes, anti-CD3, IL-2 HTRF, 48 h; Potency, µM (top dose mostly 9.22 µM), for the others: at the highest dose activation of IL-2 secretion, usual class: activators; 330,000 tested, under 10 active; AID 504894; note: % of control where 0% means no effect
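Readout: HTRF IL-2, Eu-cryptate/d2 antibody pair, 320nm excitation, 665nm emission. Stimulus: a-CD3 beads, no co-stimulation. Cells: primary human leukocytes. Exposure: 48 hr with compound.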
Integrin act MD: activates integrin-mediated alleviation for muscular dystrophy; AID 624291; alpha7betagal myoblasts, beta-gal FDG fluorescence, 48 h; Potency, µM (highest dose often 38.3 µM), without a hit: at the highest dose activation, usual class: activators; 350,000 tested, 0.064% active;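 note: potency is the fitted concentration of half-maximal effect; 100% = response of the positive control SU9516; nearly all actives have a fitted effect of over 60% in size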
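Alpha7betagal+/- myoblasts (passage 13) were plated 16-24 hr, then exposed to compounds (1:260 dilution of DMSO stock) for 48 hours at 37C. After MPER lysis, β-galactosidase reporter activity was read as FDG fluorescence (ex 480/em 540) after 30 minutes.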
MBNL1-CUG inh: MBNL1-poly(CUG) RNA binding inhibition; AID 2675; Potency, µM (highest dose often 57.5 µM), inactives show at the highest dose activity change, negative = inhibition, actives largely listed as inhibitors; TR-FRET MBNL1-His/biotin-(CUG)12 binding, 665/545 ratio; Q9NR56; 280,000 tested, 0.036% active; active = well fitted inhibition curve with a large enough effect in the signal ratio, with a control signal flat, not every such curve was filed as active; inconclusive = small, poorly fitted or top-dose-only effect, or effect the other way, or a change in a side signal; inactive = no such curve, though single readings can be large or run the other way; the % refers to the signal ratio; note: potency is the fitted concentration of half-maximal effect; % is set by controls: 0 for no effect and ±100 for the full control effect
Target sequence (Q9NR56 whole entry, looked up): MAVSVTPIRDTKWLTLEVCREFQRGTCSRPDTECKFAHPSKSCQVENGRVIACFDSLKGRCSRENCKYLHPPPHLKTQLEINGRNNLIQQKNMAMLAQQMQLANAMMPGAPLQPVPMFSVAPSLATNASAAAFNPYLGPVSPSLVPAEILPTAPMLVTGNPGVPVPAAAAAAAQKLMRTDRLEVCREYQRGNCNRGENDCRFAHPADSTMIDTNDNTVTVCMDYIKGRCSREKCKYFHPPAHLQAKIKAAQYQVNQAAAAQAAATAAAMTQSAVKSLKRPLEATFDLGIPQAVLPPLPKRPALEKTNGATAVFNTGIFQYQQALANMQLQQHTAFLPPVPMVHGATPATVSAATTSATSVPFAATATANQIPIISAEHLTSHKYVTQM
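MBNL1-His + Biotin-(CUG)12, cpd titration 92 nM–58 uM; Tb anti-His Ab 0.055 ng/ul, SA-XL665 5 nM (final); 60 min RT; ratiometric 665/545 nm, Ex 340 nm; normalized to buffer and full-complex controls.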
MBNL1 TRFRET: MBNL1-poly(CUG) RNA binding inhibition confirmed; TR-FRET MBNL1-His / biotin-(CUG)12 binding, 60 min; shares compounds with MBNL1-CUG inh; 140 tested, 50% active; Potency, µM (series often up to 57.6 µM), inactives show at the top dose activity change, negative = inhibition, usual class: inhibitors
MBNL1-CUG Alpha: MBNL1-CUG RNA binding inhibition, AlphaScreen validation. AlphaScreen MBNL1-His / biotin-(CUG)12 binding. shares compounds with MBNL1-CUG inh. 140 tested, 30% active. Potency, µM (highest dose often 57.7 µM), for inactives: top-dose activity, negative = inhibition, actives largely listed as inhibitors
Menin-MLL HTRF: hit in HTRF counterscreen for MBNL1-poly(CUG) binding inhibitors; shares compounds with MBNL1-CUG inh; Potency, µM (top dose mostly 57.6 µM), inactives show at the highest dose activity, negative = inhibition, hits mostly inhibitors; His-Menin/biotin-MLL peptide TR-FRET counterscreen; 120 tested, 20% active
Active calls of the source: *; ? = inconclusive; nt = not tested or not shown; [ ] = another dose, or the depositor's remark. Unless noted, calls come from the whole dose curve; as a rule, active = well fitted curve in the direction sought with a large enough effect; inconclusive = small, poorly fitted or top-dose-only effect, or another doubt; inactive = no such curve, though single readings can be large; an effect the other way counts as inactive or inconclusive.

SMILES	CBFb RUNX1 block	TCR activator	Integrin act MD	MBNL1-CUG inh	MBNL1 TRFRET	MBNL1-CUG Alpha	Menin-MLL HTRF
CCC(C)C(=O)Nc1cc(Cl)ccc1C(=O)O (stereo unspecified)	17%	1%	-18%	-7%	nt	nt	nt
Cc1cc(N)c2cc(NC(=O)Nc3ccc4nc(C)cc(N)c4c3)ccc2n1	nt	nt	nt	nt	nt	nt	21µM*
O=C(CCO)c1ccc(O)cc1	nt	-37%	3%	25µM*	?	?	0%
COc1ccc(-c2nc(SCC(=O)Nc3cc(C)on3)n[nH]2)cc1	3%	-5%	-5%	40µM*	16µM*	-9%	?
Cc1cc(N2CCN(C)CC2)nc2ccc(NC(=S)NCCN3CCc4ccccc4C3)cc12	0%	3%	-58%	25µM*	-20%	-25%	-19%
COc1ccc(CCNC(=O)C2CC(=O)N(c3ccc(F)cc3)C2)cc1OC (stereo unspecified)	0%	4%	-15%	0.79µM*	-9%	-8%	0%
Cc1cc(-c2ccccc2)nc(N(C)NC(=O)C(C)(C)C)c1S(C)(=O)=O	-16%	2%	2%	nt	nt	nt	nt
CCOC(=O)C1(CCOc2ccccc2)CCN(Cc2ccc(-n3cccn3)cc2)CC1	-3%	-8%	7%	11µM*	6.5µM*	?	-46%
CN(CC(=O)Nc1sccc1C#N)C1CCCCC1	11%	1%[46.1 µM]	13%	28µM*	-22%	-1%	0%
O=C(O)[C@@H](c1ccccc1)N1Cc2ccccc2C1=O	1%	-2%	18%	40µM*	26µM*	21µM*	-3%
CCOC(=O)CCCCC(=O)c1[nH]c(=O)[nH]c1C[n+]1ccccc1	-8%	nt	nt	32µM*	16µM*	3.3µM*	?
C=CCN1c2ccccc2[C@]23C[C@@H](C(=O)OC)N=C2NC(C(=O)OC)=C(C(=O)OC)[C@H]13	4%[13.1 µM]	3%	-9%	-2%	nt	nt	nt
NCCCC(N)CC(=O)NCC1NC(=O)C(CO)NC(=O)C(N)CNC(=O)C(C2CCN=C(N)N2)NC(=O)/C(=C\NC(N)=O)NC1=O (stereo unspecified)	18%	nt	nt	nt	nt	nt	nt
CS(=O)(=O)n1nc(-c2ccc(Cl)cc2)nc1N	8%	4%	-11%	-6%	nt	nt	nt
CCOC(=O)CCCCC(=O)c1[nH]c(=O)[nH]c1CSc1nc(C)cc(=O)[nH]1	-24%	-3%	4%	1.8µM*	0.52µM*	0.073µM*	3.7µM*
COCCNC(=O)CCC1CCN(Cc2ccc(-c3ccccc3)cc2)CC1	nt	0%	-36%	16µM*	6.5µM*	4%	8.2µM*
C[C@@H]1NC(=O)[C@@H](N)CNC(=O)[C@H](C2CCNC(N)=N2)NC(=O)/C(=C/NC(N)=O)NC(=O)[C@H](CNC(=O)C[C@@H](N)CCCN)NC1=O (stereo partly specified)	nt	nt	nt	nt	nt	nt	-11%
N#Cc1c(N)nc(SCC(=O)NCCc2ccccc2)c(C#N)c1-c1cccs1	?	-3%	-31%	134%	?	-3%	0%
COc1ccc(CCN(Cc2cc3ccc(C)cc3[nH]c2=O)C(C)=O)cc1OC	6%	4%	23%	-6%	nt	nt	nt
COC(=O)c1sc(S(=O)(=O)N2CCN(c3ccc(OC)cc3)CC2)c(C(=O)OC)c1C	-3%	-16%	-1%	-4%	nt	nt	nt
CCOC(=O)CCCCC(=O)c1[nH]c(=O)[nH]c1CN1CCOCC1	-14%	-4%	23%	2.2µM*	4.1µM*	0.92µM*	16µM*
COC(=O)c1cccc(NC(=O)c2ccc[n+]([O-])c2)c1	nt	-1%	1%	40µM*	-24%	?	0%

Screening data deposited in PubChem BioAssay by National Center for Advancing Translational Sciences (NCATS).
